Test results from PubChem BioAssay AID1159580 (chemical genetic matrix, 2015).
“And” between values parts separate entries of the source, which are not always exact repeats. Equal values may be shown once. Among all 5,500 compounds or so, about 2,000 (36%) were called active. Another 18% or so got no clear call; they are omitted. Rule as the data show it: active = normalized growth mostly below about 0.91 (no sharp cut-off); inconclusive = no clear call, values can overlap the other calls; inactive = mostly above about 0.92. Some of the results follow.

Assay: chemical genetic growth profiling, strain panel (AID 1159580);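 also: tested at 20 µM; growth read once vehicle control cultures reached saturation at 30 °C; 1 = growth at the plate median or of vehicle wells; lower values mean less growth of the strain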
Conditions: S. cerevisiae deletion strains, growth OD

Measured: normalized growth

COc1cc(O)c2c(=O)cc(C)oc2c1CC=C(C)C
inactive: locus YAL021C, strain ccr4, stronger effect = lower value 0.99 | locus YAL026C, strain drs2, stronger effect = lower value 0.996 | locus YAL030W, strain snc1, stronger effect = lower value 0.967 | locus YBL061C, strain skt5, stronger effect = lower value 0.96 | locus YBR009C, strain hhf1, stronger effect = lower value 0.917 | locus YBR021W, strain FUR4, stronger effect = lower value 0.9 | locus YBR023C, strain chs3, stronger effect = lower value 0.941 | locus YBR171W, strain sec66, stronger effect = lower value 0.968 | locus YBR229C, strain ROT2, stronger effect = lower value 0.93 | locus YBR231C, strain swc5, stronger effect = lower value 0.98 | locus YBR279W, strain paf1, stronger effect = lower value 0.991 | locus YCL011C, strain gbp2, stronger effect = lower value 0.962 | locus YCL016C, strain dcc1, stronger effect = lower value 0.953 | locus YCL069W, strain vba3, stronger effect = lower value 0.997 | locus YCR088W, strain abp1, stronger effect = lower value 0.982 | locus YDL005C, strain med2, stronger effect = lower value 1.03 | locus YDL040C, strain nat1, stronger effect = lower value 0.986 | locus YDL101C, strain DUN1, stronger effect = lower value 0.954 | locus YDL185W, strain tfp1, stronger effect = lower value 0.929 | locus YDR001C, strain nth1, stronger effect = lower value 0.979 | locus YDR069C, strain doa4, stronger effect = lower value 0.97 | locus YDR150W, strain NUM1, stronger effect = lower value 0.946 | locus YDR159W, strain sac3, stronger effect = lower value 0.959 | locus YDR297W, strain sur2, stronger effect = lower value 0.967 | locus YDR334W, strain swr1, stronger effect = lower value 0.984 | locus YDR335W, strain msn5, stronger effect = lower value 0.986 | locus YDR388W, stronger effect = lower value 0.943 | locus YEL003W, strain gim4, stronger effect = lower value 0.957 | locus YEL037C, strain rad23, stronger effect = lower value 0.984 | locus YEL061C, strain CIN8 (second series), stronger effect = lower value 0.993 | locus YEL061C, strain CIN8, stronger effect = lower value 0.941 | locus YER015W, strain faa2, stronger effect = lower value 0.977 | locus YER016W, strain bim1, stronger effect = lower value 0.965 | locus YER110C, stronger effect = lower value 0.947 | locus YER111C, strain swi4, stronger effect = lower value 1.01 | locus YER155C, strain BEM2 (second series), stronger effect = lower value 0.903 | locus YER155C, strain BEM2, stronger effect = lower value 0.928 | locus YFR010W, strain ubp6, stronger effect = lower value 1 | locus YGL078C, strain dbp3, stronger effect = lower value 0.971 | locus YGL167C, strain pmr1, stronger effect = lower value 0.952 | locus YGL173C, strain kem1, stronger effect = lower value 0.982 | locus YGL227W, strain vid30, stronger effect = lower value 1 | locus YGL240W, strain doc1, stronger effect = lower value 0.987 | locus YGL248W, strain PDE1, stronger effect = lower value 0.898 | locus YGL253W, strain hxk2, stronger effect = lower value 0.99 | locus YGR078C, strain PAC10, stronger effect = lower value 0.874 | locus YGR135W, strain pre9, stronger effect = lower value 1 | locus YGR252W, strain gcn5, stronger effect = lower value 0.839 | locus YHR027C, strain rpn1, stronger effect = lower value 0.985 | locus YHR030C, strain SLT2, stronger effect = lower value 0.95 | locus YHR079C, strain IRE1 (second series), stronger effect = lower value 0.949 | locus YHR079C, strain IRE1, stronger effect = lower value 0.953 | locus YHR094C, strain hxt1, stronger effect = lower value 0.941 | locus YHR142W, strain chs7, stronger effect = lower value 0.884 | locus YHR200W, strain rpn10, stronger effect = lower value 0.952 | locus YIL073C, strain SPO22, stronger effect = lower value 0.849 | locus YJL092W, strain hpr5, stronger effect = lower value 0.985 | locus YJL115W, strain asf1, stronger effect = lower value 1.02 | locus YJL134W, strain LCB3, stronger effect = lower value 0.946 | locus YJL154C, strain vps35, stronger effect = lower value 1 | locus YJL164C, strain tpk1, stronger effect = lower value 0.941 | locus YJL166W, strain qcr8, stronger effect = lower value 0.967 | locus YJL168C, strain set2, stronger effect = lower value 0.965 | locus YJL187C, strain SWE1 (second series), stronger effect = lower value 0.943 | locus YJR043C, strain POL32, stronger effect = lower value 0.87 | locus YJR066W, strain TOR1, stronger effect = lower value 0.929 | locus YKL009W, strain mrt4, stronger effect = lower value 0.897 | locus YKL068W, stronger effect = lower value 0.945 | locus YKL085W, strain MDH1 (second series), stronger effect = lower value 0.936 | locus YKL085W, strain MDH1, stronger effect = lower value 0.936 | locus YKL160W, strain elf1, stronger effect = lower value 0.945 | locus YKR026C, strain gcn3, stronger effect = lower value 0.986 | locus YKR091W, strain srl3, stronger effect = lower value 0.978 | locus YLL001W, strain dnm1, stronger effect = lower value 0.982 | locus YLL026W, stronger effect = lower value 0.974 | locus YLL041C, strain sdh2, stronger effect = lower value 0.96 | locus YLR027C, strain aat2, stronger effect = lower value 0.972 | locus YLR039C, strain RIC1, stronger effect = lower value 0.797 | locus YLR058C, strain SHM2, stronger effect = lower value 0.912 | locus YLR102C, strain apc9, stronger effect = lower value 0.945 | locus YLR221C, strain rsa3, stronger effect = lower value 0.942 | locus YLR258W, strain gsy2, stronger effect = lower value 0.972 | locus YLR262C, strain YPT6, stronger effect = lower value 0.674 | locus YLR342W, strain FKS1, stronger effect = lower value 0.929 | locus YLR357W, strain rsc2, stronger effect = lower value 1.06 | locus YLR370C, strain arc18, stronger effect = lower value 0.97 | locus YLR384C, strain iki3, stronger effect = lower value 0.991 | locus YML016C, strain PPZ1, stronger effect = lower value 0.944 | locus YML120C, strain ndi1, stronger effect = lower value 0.976 | locus YML124C, strain tub3, stronger effect = lower value 0.945 | locus YMR078C, strain ctf18, stronger effect = lower value 0.919 | locus YMR125W, strain sto1, stronger effect = lower value 0.997 | locus YMR129W, stronger effect = lower value 0.979 | locus YMR223W, strain ubp8, stronger effect = lower value 0.911 | locus YMR231W, strain pep5, stronger effect = lower value 1.01 | locus YMR307W, strain GAS1, stronger effect = lower value 0.668 | locus YNL067W, strain RPL9B, stronger effect = lower value 1 | locus YNL153C, strain GIM3, stronger effect = lower value 0.926 | locus YNL183C, strain NPR1, stronger effect = lower value 0.935 | locus YNL209W, strain ssb2, stronger effect = lower value 0.973 | locus YNL248C, strain rpa49, stronger effect = lower value 1.04 | locus YNL250W, strain rad50, stronger effect = lower value 0.977 | locus YNL271C, strain bni1, stronger effect = lower value 0.953 | locus YNL298W, strain CLA4, stronger effect = lower value 0.923 | locus YNL322C, strain KRE1 (second series), stronger effect = lower value 0.998 | locus YNR049C, strain mso1, stronger effect = lower value 0.996 | locus YNR052C, strain pop2, stronger effect = lower value 0.988 | locus YOL012C, strain htz1 0.465 | locus YOR001W, strain rrp6, stronger effect = lower value 0.989 | locus YOR061W, strain CKA2, stronger effect = lower value 0.92 | locus YOR069W, strain VPS5, stronger effect = lower value 0.964 | locus YOR070C, strain gyp1, stronger effect = lower value 0.982 | locus YOR080W, strain dia2, stronger effect = lower value 0.993 | locus YOR083W, strain WHI5, stronger effect = lower value 0.97 | locus YOR106W, strain vam3, stronger effect = lower value 0.971 | locus YOR136W, strain idh2, stronger effect = lower value 0.963 | locus YOR231W, strain MKK1, stronger effect = lower value 0.941 | locus YOR265W, strain rbl2, stronger effect = lower value 0.973 | locus YOR270C, strain vph1, stronger effect = lower value 0.837 | locus YOR290C, strain snf2, stronger effect = lower value 0.941 | locus YOR316C, strain cot1, stronger effect = lower value 0.944 | locus YPL051W, strain arl3, stronger effect = lower value 0.936 | locus YPL078C, strain atp4, stronger effect = lower value 0.959 | locus YPL106C, strain sse1, stronger effect = lower value 0.954 | locus YPL240C, strain hsp82, stronger effect = lower value 0.965 | locus YPL256C, strain CLN2, stronger effect = lower value 0.933 | locus YPR119W, strain clb2, stronger effect = lower value 0.951 | locus YPR141C, strain kar3, stronger effect = lower value 0.93 | locus YPR167C, strain met16, stronger effect = lower value 0.937
active: locus YAL013W, strain DEP1, stronger effect = lower value 0.864 | locus YCL029C, strain bik1, stronger effect = lower value 0.872 | locus YDL035C, strain GPR1, stronger effect = lower value 0.805 | locus YDL074C, strain BRE1, stronger effect = lower value 0.748 | locus YDL192W, strain arf1, stronger effect = lower value 0.814 | locus YDR101C, strain arx1, stronger effect = lower value 0.89 | locus YDR137W, strain rgp1, stronger effect = lower value 0.817 | locus YDR162C, strain NBP2, stronger effect = lower value 0.696 | locus YDR195W, strain ref2 1.17 [resistant] | locus YDR318W, strain mcm21, stronger effect = lower value 0.806 | locus YDR392W, strain spt3, stronger effect = lower value 0.496 | locus YDR502C, strain sam2, stronger effect = lower value 0.909 | locus YER167W, strain BCK2, stronger effect = lower value 0.893 | locus YGL086W, strain mad1, stronger effect = lower value 0.876 | locus YHR013C, strain ard1, stronger effect = lower value 1.21 [resistant] | locus YHR129C, strain ARP1, stronger effect = lower value 0.919 | locus YIL066C, strain RNR3, stronger effect = lower value 0.781 | locus YIL125W, strain kgd1, stronger effect = lower value 0.93 | locus YIR030C, strain dcg1, stronger effect = lower value 0.92 | locus YJL095W, strain BCK1 (second series), stronger effect = lower value 0.905 | locus YJL129C, strain trk1, stronger effect = lower value 0.867 | locus YKR001C, strain vps1, stronger effect = lower value 0.806 | locus YLR113W, strain HOG1, stronger effect = lower value 0.838 | locus YLR262C, strain YPT6 (second series), stronger effect = lower value 0.827 | locus YLR268W, strain sec22, stronger effect = lower value 0.816 | locus YLR320W, strain mms22, stronger effect = lower value 0.83 | locus YLR330W, strain CHS5, stronger effect = lower value 0.811 | locus YLR342W, strain FKS1 (second series), stronger effect = lower value 0.78 | locus YLR371W, strain rom2, stronger effect = lower value 0.831 | locus YLR418C, strain cdc73, stronger effect = lower value 0.628 | locus YML032C, strain rad52, stronger effect = lower value 0.858 | locus YMR058W, strain fet3, stronger effect = lower value 0.845 | locus YMR205C, strain PFK2, stronger effect = lower value 0.849 | locus YNL071W, strain lat1, stronger effect = lower value 0.847 | locus YNL233W, strain BNI4, stronger effect = lower value 0.852 | locus YNL307C, strain MCK1, stronger effect = lower value 0.618 | locus YOL147C, strain pex11, stronger effect = lower value 0.818 | locus YOR144C, strain elg1, stronger effect = lower value 0.919 | locus YOR184W, strain ser1, stronger effect = lower value 0.587 | locus YPR163C, strain tif3, stronger effect = lower value 0.776 | strain wtn01, stronger effect = lower value 0.852
0.78 (active) and 0.962 (inactive): locus YJL095W, strain BCK1, stronger effect = lower value
